Reference: PubChem BioAssay AID1259416 (Broad Institute, 2018)
Values joined by “and” are separate entries in the source; they are usually repeats but may differ in a detail not shown here. Equal values may be shown once. About 2,600 (3.8%) of roughly 69,000 compounds were called active. No stated cut-off is given here; in the data, active means activity change below about -70% (passing the limit was not always enough); inconclusive means no clear call, values can overlap the other calls. Only a selection was taken, and actives are over-represented in it overall. Some compounds were tested as several samples or in several runs, with calls that do not always agree.

Test: T. gondii growth inhibition with IFN-gamma, primary screen, cell-based (AID 1259416);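 further: host cells are HeLa cells infected with Toxoplasma gondii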
Conditions: Toxoplasma gondii growth in IFN-gamma-treated host cells; stronger effect = lower value; concentration not given here

| Compound | activity change, negative = inhibition |
| --- | --- |
| Cn1cc(-c2ccncc2)c(-c2ccc(OCc3ccc4ccccc4n3)cc2)n1 | -77.6% (active) |
| C=CCOCC1c2c(ncn2C(C)C)CCN1C(=O)CC (configuration not stated) | -6.91% (inactive) |
| Cc1ccc(C(=O)N2CCC3(CC2)C(=O)N(C)CCN3CC2CC2)cn1 | 1.05% (inactive) |
| COCC1CN(c2ccc(C)nn2)Cc2cnn(C)c21 (configuration not stated) | -0.315% (inactive) |
| O=S(=O)(c1ccc2c(c1)OCCO2)N1CCN(c2ccc(C(F)(F)F)cn2)CC1 | -88% (active) |
| Cn1ccnc1-c1ccc(N2CCCC(OCc3cccnc3)C2)nn1 (configuration not stated) | -19% (inactive) |
| Cc1[nH]c(/C=C2\C(=O)Nc3ccc(S(=O)(=O)Cc4c(Cl)cccc4Cl)cc32)c(C)c1C(=O)N1CCC[C@@H]1CN1CCCC1 | -79.5% (active) and -88.9% (active) and -63.2% (inactive) |
| O=C(NCc1cccnc1)C1=NOC2(CCCN(C(=O)Cc3ccc(F)cc3)C2)C1 (configuration not stated) | 53.7% (inactive) |
| CN1CCC(NCCN(C)S(C)(=O)=O)CC1 | 12.1% (inactive) |
| COc1ccc(-c2noc(-c3c(O)c4ccccc4n(C)c3=O)n2)cc1F | 31.1% (inactive) |
| CCn1c(-c2cc(NC(=O)c3ccncc3)n[nH]2)cc2ccccc21 | -91% (active) |
| COc1ccc(-c2nc(Cn3nnc(C(=O)Nc4ccccc4C)c3C)c(C)o2)c(OC)c1 | 32.4% (inactive) |
| Cc1nc(-c2cccc(F)c2)sc1CCNC(=O)C12CC3CC(CC(C3)C1)C2 | -46.4% (inactive) |
| CC1Cc2ccccc2N1C(=O)CN1C(=O)COc2ccc(C(=O)c3cccs3)cc21 (configuration not stated) | -43.3% (inactive) |
| O=C(CNC(=O)c1ccccc1F)c1ccc(Br)cc1 | 264% (inactive) |
| COc1cccc(-c2nc3c(s2)CN(S(=O)(=O)c2cccc(F)c2)CC3)c1 | -87.6% (active) |
| O=C(c1cn(-c2ccccc2)nn1)N(Cc1ccsc1)CC1CCCO1 (configuration not stated) | 1.85% (inactive) |
| Cc1csc(CCCNc2cc(N(C)C)ncn2)n1 | -14.5% (inactive) |
| O=C(NCCc1csc(-c2ccccc2)n1)c1ccccc1F | 455% (inactive) |
| COc1c(C)c2c(c(O)c1C/C=C(\C)CCC(=O)O)C(=O)OC2 | -91.9% (active) |
| Cc1ccc(C2c3[nH]c4ccccc4c3CCN2C(=O)c2cccc(C)c2)cc1 (configuration not stated) | 226% (inactive) |
| COCC1CCN(c2nc(C(C)(C)C)nc3c2cnn3C)C1 (configuration not stated) | -12.1% (inactive) |
| O=C(NCc1ccccc1F)c1c(O)c2cccnc2n(-c2cccc(F)c2)c1=O | -102% (active) |
| Cc1cc(C(=O)N2CCCC(N(C)C)CC2)sc1C (configuration not stated) | 8.26% (inactive) |
| CCc1ccccc1NC(=O)Cn1ncc2c(N(CC)CC)ncnc21 | -34.2% (inactive) |
| CCCN1CCN(C(=O)c2nc(-c3cccc(F)c3)n3c2CCCCC3)CC1 | 3.76% (inactive) |

| Compound | activity change, negative = inhibition |
| --- | --- |
| COCC(=O)Nc1ccc(-c2nc(Cn3nc(C)cc3C)c(C)o2)cc1 | -41.3% (inactive) |
| Cc1nc(C)n(CCC(=O)N2CCN(S(=O)(=O)c3ccccc3)CC2)n1 | 55.6% (inactive) |
| CN(Cc1nc(-c2ccncc2)no1)C(=O)c1cc2ccccc2s1 | -2.68% (inactive) |
| CN(C)S(=O)(=O)c1ccc2c(c1)cc(C(=O)NCCC1=CCCCC1)n2Cc1ccncc1 | -54.8% (inactive) |
| Cc1nn(C)c2c1C(c1cc(F)ccc1-n1cccn1)CC(=O)N2 (configuration not stated) | -37.8% (inactive) |
| Cc1cc(C)c2c(-n3cccc3)c(C(=O)c3ccc(Cl)cc3)sc2n1 | -91.8% (active) |
| O=c1[nH]c2ccccc2n1C1CCN(CCOc2ccccc2)CC1 | -49.4% (inactive) |
| O=C(NC1CC1)c1cc2n(n1)CCN(C(=O)CCn1nnc3ccccc31)C2 | -45.8% (inactive) |
| COc1cc2c(cc1CNCC(=O)Nc1ccc(C)cc1C)OCCO2 | -7.55% (inactive) |
| COC(=O)Nc1nc2ccc(Sc3ccccc3)cc2[nH]1 | -69.1% (inactive) and 7.35% (inactive) and -78% (active) |
| CSc1ccc(C2c3[nH]c4ccccc4c3CCN2C(=O)c2cc3ccccc3[nH]2)cc1 (configuration not stated) | -96.3% (active) |
| O=C1CCc2cc(S(=O)(=O)Nc3cccc(Cl)c3)cc3c2N1CC3 | -27.2% (inactive) |
| Cc1nc2cc(C(=O)NC3(c4ccc5c(c4)OCO5)CCCC3)ccc2s1 | -5.47% (inactive) |
| Cc1nc2ccccn2c1C(=O)N1CCCC(Cn2cc(C3CC3)nn2)C1 (configuration not stated) | 26.9% (inactive) |
| CC(C)n1cnc2c(N3CCOCC3)nc(C3CCN(Cc4cccnc4)CC3)cc21 | 1.27% (inactive) |
| Cc1ccc(-c2nn(C(C)(C)C)c3ncnc(N)c23)cc1 | -84% (active) and -73.5% (active) |
| Cn1c(=O)c2nc(-c3ccc(I)cc3)oc2c2ccccc21 | -20.4% (inactive) |
| O=C(Nc1ccc(F)cc1F)N1CCCN(CCOc2ccccc2)CC1 | 8.95% (inactive) |
| COc1ccc(C(=O)N2CC(C(=O)N3CCOCC3)C3(CCOCC3)C2)cc1 (configuration not stated) | 2.42% (inactive) |
| O=C(CCn1nnc2ccccc21)N1CCCC(c2ccn[nH]2)C1 (configuration not stated) | 2.46% (inactive) |
| Cc1ccc(CNC(=O)c2nc(Nc3ccc(C)cc3)c3ccccc3n2)cc1 | 40.8% (inactive) |
| O=C(Cn1ncc2ccccc2c1=O)NCc1cc(Cl)c2c(c1)OCCCO2 | 23% (inactive) |
| C[C@@H]1CN([C@@H](C)CO)C(=O)CCCn2cc(nn2)CO[C@H]1CN(C)S(=O)(=O)c1ccc(-n2cccn2)cc1 | -114% (active) |
| O=C1CCCCC(=O)c2ccccc2N1 | -17.8% (inactive) |
| CN(C)C(=O)C[C@]12COC[C@H]1CN(Cc1ccc3ccccc3n1)C2 | -5.46% (inactive) |
| Cc1ccc(-c2ccccc2[C@H]2[C@@H](C#N)N(c3ncc(-c4ccccc4)s3)[C@@H]2CO)cc1 | -77.5% (active) |
